Holding throughout (assay): NCI-60 one-dose screen, 48 h (100 = growth as untreated, 0 = no growth, -100 = all killed)
Conditions in all cases: 10 µM unless noted

Assay [1] has as its system SR leukemia.
Assay [2] concerns RPMI-8226 leukemia.
Assay [3] deals with OVCAR-8 ovarian.
Assay [4] concerns OVCAR-5 ovarian.
For assay [5], the system named is OVCAR-4 ovarian.
The test system of assay [6] is SK-OV-3 ovarian.
The test system of assay [7] is IGROV1 ovarian.
For assay [8], the system named is OVCAR-3 ovarian.
For assay [9], the system named is HS 578T breast.
The test system of assay [10] is NCI/ADR-RES ovarian.
In assay [11] the test system is T-47D breast.
Assay [12] deals with BT-549 breast.
The subject of assay [13] is MDA-MB-435 melanoma.
Assay [14] deals with SW-620 colon.
The subject of assay [15] is MCF7 breast.
Assay [16] relates to HCT-116 colon.
Assay [17] relates to HCC-2998 colon.
Assay [18] concerns KM12 colon.

Compounds without any hit were thinned out: in the full panel of roughly 83,000, 20% have a hit.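 Cells were grown in 96-well plates and exposed to the test compound at a single concentration for 48 hours; results are reported as percent growth, with values below 10 considered active.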 Unmarked numbers belong to inactive results. Activity calls are given as the source filed them.

For the molecule `COc1ccc2c(c1)c(-c1nonc1-c1c[nH]c3ccc(Br)cc13)cn2C`, the growth is 14.6% in [1]; 45.5% in assay [2]; 48.2% in [3]; 55.3% in assay [4]; 55.1% in [5]; 58.4% in [6]. The growth in assay [7] was 52.7%; in [8], 41.1%; in assay [9], 59.1%; in assay [10], 34.9%; in assay [11], 25.7%; in assay [12] it was 63.6%. Besides, the growth in assay [13] was 6.34% (active); in assay [14], 33.7%; in [15] it was 24.9%; in assay [16] it was 31.6%; in [17] it was 38.7%; in assay [18] it was 14.5%.

For `CCN(CC)CCN(CCN(CC)CC)c1ccccc1`, the growth in [1] is 111%; in assay [2], 103%; in [3], 91.4%; in assay [4], 94.3%; in [5], 101%; in assay [6] it was 92.7%. The growth in [7] was 90%; in assay [8] it was 109%; in assay [9] it was 89.2%; in assay [10] it was 100%; in assay [11], 89.3%; in assay [12] it was 54.3%. Also, the growth is 103% in [13]; 95.8% in assay [14]; 100% in [15]; 74.6% in assay [16]; 91.5% in assay [17]; 108% in assay [18].

As for `O=C(/C=C/c1ccc(Br)cc1)c1ccc(-n2cc(CN3CCN(c4cc5c(cc4F)c(=O)c(C(=O)O)cn5C4CC4)CC3)nn2)cc1`, the growth in [1] was 16.6%; in assay [2], 34.2%; in [3], 79%; in [4], 99.5%; in assay [5], 91.4%; in [6] it was 78.4%. The growth in [7] was 74.2%; in [8], 95.9%; in [9] it was 83.6%; in [10], 102%; in assay [11], 80%; in assay [12], 81.3%. For the same molecule, the growth in [13] is 86.6%; in [14], 95.5%; in assay [15], 64.8%; in assay [16] it was 7.82% (active); in assay [17], 98.5%; in assay [18] it was 88.8%.

Consider `CCCCSCC(=O)c1ccccc1`, for which the growth in assay [1] was 88.3%; in [2] it was 106%; in [3] it was 94.2%; in assay [4], 95.2%; in assay [5], 100%; in [6], 81.4%. The growth was 99.3% in assay [7]; 99.3% in assay [8]; 110% in assay [9]; 97.9% in assay [10]; 95.4% in [11]; 99.9% in [12]. Further, the growth was 106% in assay [13]; 105% in assay [14]; 98.2% in [15]; 95.2% in assay [16]; 100% in assay [17]; 98.5% in [18].

`CCOC(=O)Nc1nc2ccc(SCC(C)C)cc2s1`: the growth in assay [1] is 12.5%; in assay [2] it was 32.3%; in assay [3], 49.1%; in assay [4], 50.2%; in assay [5] it was 95.3%; in [6] it was 28.6%. Further, the growth in assay [7] was 51.1%; in assay [8], -16.4% (active); in assay [9] it was 30.3%; in assay [10], 14.1%; in assay [11], 24.3%; in assay [12], 47.1%. Further, the growth in assay [13] is 104%; in assay [14] it was 33.8%; in assay [15], 20.6%; in assay [16] it was 31.4%; in [17], 75%; in [18], 34.4%.

As for `COc1cc(/C=C2\C(=O)N(c3c(Cl)cccc3Cl)c3ccccc32)cc(OC)c1OCCCCCCn1c2ccccc2c(=O)c2ccccc21`, the growth in [1] was 85.7%; in [2] it was 102%; in assay [3] it was 98.3%; in assay [4], 88.6%; in assay [5], 95.5%; in assay [6] it was 110%. For the same molecule, the growth in assay [7] was 75.5%; in assay [8], 104%; in assay [9], 113%; in [10], 109%; in [11], 89.6%; in assay [12], 94.4%. For the same molecule, the growth in assay [13] is 103%; in [14], 106%; in assay [15], 92%; in assay [16] it was 95.9%; in assay [17], 112%; in [18], 103%.

On to `CCn1c2ccc(O)cc2c2c(C)c3c[n+](C(C)C)ccc3c(C)c21`, for which the growth in assay [1] was 11.9%; in assay [2] it was 27.8%; in [3] it was 37.6%; in assay [4], 83.6%; in assay [5] it was 43.2%; in assay [6], 89.8%. Also, the growth in assay [7] was 50.8%; in assay [8] it was 19.5%; in assay [9] it was 34.8%; in assay [10], 66.5%; in assay [11], -15.4% (active); in assay [12], 9.02% (active). Besides, the growth in [13] was 28.5%; in assay [14] it was 25.6%; in assay [15], 17.8%; in assay [16], 37.3%; in assay [17], 42.6%; in [18], 15%.

For `CCOC(=O)c1c(C)nc2c(c1N)CC(=O)N2Cc1cc(OC)c(OC)c(OC)c1`, the growth in assay [1] was 20.7%; in [2], 40.9%; in assay [3], 61.9%; in assay [4], 93%; in [5] it was 51.3%; in [6] it was 57.2%. Also, the growth in [7] is 53.1%; in [8], 23.5%; in assay [9], 65.1%; in assay [10], 17.6%; in assay [11] it was 28.7%; in assay [12], 48.7%. For the same molecule, the growth in assay [13] is 4.24% (active); in assay [14], 33.4%; in assay [15] it was 26.9%; in [16], 20.5%; in assay [17] it was 65.6%; in [18], 30.1%.
